The structures appear in SMILES notation. Inconclusive results are not listed. Unmarked numbers belong to inactive results. The source made the active and inactive calls. The call rests on the fitted dose curve; in most records, active means well fitted cell-killing curve with a large enough effect; inconclusive means small, poorly fitted or top-dose-only effect, or effect the other way; inactive means no such curve, though single readings can be large or run the other way.
On the % scale 0 is the no-effect control and ±100 the full control effect; potency means the concentration at half of the fitted maximal effect.

In the experiment the test system is Tov-21-G. In words: Confirmatory qHTS for gynecologic anti-cancer compounds from libraries of approved drugs and bioactive compounds. Further: nearly all actives have a fitted effect of over 55% in size. The settings on record: gynecologic cancer cell panel viability, ATPlite luminescence, 48 h; series mostly up to 57.7 µM; activity change, negative = viability loss: at the top concentration. Put shortly:
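1,000 cells/well; 16 h pre-incubation 37 C, 5% CO2; pin-transferred cpd in DMSO, 11 conc (1:3), 57.5 uM–0.977 nM; 48 h; ATPlite, 15 min RT; luminescence → IC50.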
Turning to `Cc1csc(NC(=O)c2sc3nc4c(c(C(F)(F)F)c3c2N)CCC4)n1`, the Potency is 1.93 µM (active).

As to `COc1cccc2c1C(=O)c1c(O)c3c(c(O)c1C2=O)C[C@@](O)(C(=O)CO)C[C@@H]3O[C@H]1C[C@H](N)[C@H](O)[C@H](C)O1`, the Potency is 2.43 µM (active).

Take `Nc1ccccc1NC(=O)c1ccc(CNC(=O)OCc2cccnc2)cc1`: the Potency was 7.69 µM (active).

As for `COc1cc2nccc(Oc3ccc(NC(=O)Nc4cc(C)on4)c(Cl)c3)c2cc1OC`, the Potency was 19.3 µM (active).

On to `COc1cc(Nc2c(C#N)cnc3cc(OCCCN4CCN(C)CC4)c(OC)cc23)c(Cl)cc1Cl`, for which the Potency is 1.72 µM (active).

As for `COC(C)(C)CCn1nc(Nc2c(C)cccc2C)c2cnc(Nc3ccc(OCCN4CCCC4)c(F)c3)nc21`, the Potency was 1.37 µM (active).

For `CCN1CCN(Cc2ccc(-c3cc4c(NC(C)c5ccccc5)ncnc4[nH]3)cc2)CC1` (configuration not stated), the Potency was 1.72 µM (active).

Consider `CCN(CC)CCNC(=O)c1c(C)[nH]c(/C=C2\C(=O)Nc3ccc(F)cc32)c1C`, for which the Potency is 11.2 µM (active).

Regarding `Cc1cnc(Nc2ccc(CN3CCOCC3)cc2)nc1Nc1cccc(S(=O)(=O)NC(C)(C)C)c1`, the Potency was 0.243 µM (active).

`c1cc(N[C@@H]2CCNC2)nc(-c2cnc3ccc(-c4cn[nH]c4)cn23)c1`: the Potency is 2.43 µM (active).

`Cc1cc(SCc2sc(-c3ccc(C(F)(F)F)cc3)nc2C)ccc1OCC(=O)O`: the “activity change, negative = viability loss” value is 1.34%.

`OCCNC1CCCc2c1[nH]c1ccc(-c3ccccc3)cc21` (configuration not stated): the Potency was 27.3 µM (active).

As to `O=c1cc(CN2CCOCC2)occ1OCCCCCSc1ccnc2cc(C(F)(F)F)ccc12`, the “activity change, negative = viability loss” value was -17.4%.

On to `CC(=O)c1cnc2ccc(-c3cc(Cl)c(O)c(Cl)c3)nc2c1NC1CCC(CN(C)C)CC1` (configuration not stated), for which the Potency was 0.559 µM (active).

With `Cc1ccc(C(N)=O)cc1Nc1nccc(-c2cn(C(C)C)c3cnccc23)n1`, the Potency is 9.68 µM (active).

Take `CCc1nc(C(N)=O)c(Nc2ccc(N3CCC(N4CCN(C)CC4)CC3)c(OC)c2)nc1NC1CCOCC1`: the Potency was 2.67 µM (active).

For `COc1ccc(-c2cc3nccn3c(Nc3ncccc3C(N)=O)n2)cc1OC`, the Potency was 4.85 µM (active).

Turning to `COc1cccc2c1C(=O)c1c(O)c3c(c(O)c1C2=O)C[C@@](O)(C(=O)CO)C[C@@H]3O[C@H]1C[C@H](N)[C@H](O[C@@H]2CCCCO2)[C@H](C)O1`, the Potency was 8.63 µM (active).

With `Cc1ccc(C(=O)Nc2cccc(C(F)(F)F)c2)cc1-c1ccc2nc(NCCN3CCOCC3)ncc2c1`, the Potency was 4.85 µM (active).

For the molecule `Cc1cc(C2CCCCC2)n(O)c(=O)c1`, the Potency is 17.7 µM (active).

As for `CN(C)/N=N/c1nc[nH]c1C(N)=O`, the “activity change, negative = viability loss” value was 27.2%.

Turning to `CC(=O)O[C@H]1C(=O)[C@@]2(C)[C@H]([C@H](OC(=O)c3ccccc3)[C@]3(O)C[C@H](OC(=O)[C@H](O)[C@@H](NC(=O)c4ccccc4)c4ccccc4)C(C)=C1C3(C)C)[C@]1(OC(C)=O)CO[C@@H]1C[C@@H]2O`, the activity change, negative = viability loss was 0.907% [at 11 µM].

Consider `CCc1cccc(CC)c1NC(=O)N1Cc2[nH]nc(NC(=O)c3ccc(N4CCN(C)CC4)cc3)c2C1`, for which the Potency is 2.73 µM (active).

For `COc1cc(Nc2ncc(F)c(Nc3ccc4c(n3)N(COP(=O)(O)O)C(=O)C(C)(C)O4)n2)cc(OC)c1OC`, the Potency is 1.37 µM (active).

Turning to `Cc1ccc(-n2[nH]c(C)c(N=Nc3cccc(-c4cccc(C(=O)O)c4)c3O)c2=O)cc1C`, the “activity change, negative = viability loss” value is 16.8%.

As for `Cc1ccc2nc(N)[nH]c(=O)c2c1Sc1ccncc1`, the “activity change, negative = viability loss” value is -31.5%.

As to `NC(=O)Nc1cc(-c2cccc(F)c2)sc1C(=O)NC1CCCNC1` (configuration not stated), the Potency is 3.43 µM (active).

In the case of `CCC1C(=O)N(C)c2cnc(Nc3ccc(C(=O)NC4CCN(C)CC4)cc3OC)nc2N1C1CCCC1` (configuration not stated), the Potency was 1.93 µM (active).

With `CC1=C(CO)C(=O)O[C@@H]([C@@H](C)[C@H]2CC[C@H]3[C@@H]4C[C@H]5O[C@]56[C@@H](O)C=CC(=O)[C@]6(C)[C@H]4CC[C@]23C)C1`, the Potency was 3.35 µM (active).

Consider `NCCOc1cc(C(=O)Nc2cc(OCCN)c3ccccc3n2)nc(C(=O)Nc2cc(OCCN)c3ccccc3n2)c1`, for which the Potency was 24.3 µM (active).

`CNc1nc(Nc2ccc(C(=O)N3CCOCC3)cc2OC)ncc1Cl`: the “activity change, negative = viability loss” value is -9.86%.

In the case of `C1CCC(C(CC2CCCCN2)C2CCCCC2)CC1` (configuration not stated), the Potency was 12.2 µM (active).

The values are drawn from PubChem BioAssay AID1345085 (National Center for Advancing Translational Sciences (NCATS), 2018).
